Values without a mark were called inactive. The source made the active and inactive calls. Cut-off read from the data, not from the text of the source, unless noted: active = inhibition above about 36%; inactive = the rest.
Key:
[1] = system: transactivating tegument protein VP16 (Human herpesvirus 1); experiment: compounds suppressing VP16-driven luciferase signal – cell-based, luminescence, single concentration, counter-screen for SRC2 inhibitor project (AID 652007); conditions: cell-based VP16 transactivation luciferase reporter, at 8.9 µM, stronger effect = higher value
[2] = target: Nuclear receptor coactivator 2 (Homo sapiens) (UniProt Q15596); experiment: inhibition of GAL4-SRC2 driven luciferase expression – cell-based, luminescence, HEK293, triplicate, confirmation (AID 652008;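 active = mean inhibition above 46.5%, the solvent-only control mean plus 3 SD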;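 note: 0% = DMSO-treated cells and 100% = Gossypol at 36 µM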); conditions: HEK293 GAL4-SRC2 luciferase reporter, at 8.9 µM, stronger effect = higher value
Chain of Nuclear receptor coactivator 2 (Homo sapiens) (Q15596 whole entry, looked up, the tested form may be a part): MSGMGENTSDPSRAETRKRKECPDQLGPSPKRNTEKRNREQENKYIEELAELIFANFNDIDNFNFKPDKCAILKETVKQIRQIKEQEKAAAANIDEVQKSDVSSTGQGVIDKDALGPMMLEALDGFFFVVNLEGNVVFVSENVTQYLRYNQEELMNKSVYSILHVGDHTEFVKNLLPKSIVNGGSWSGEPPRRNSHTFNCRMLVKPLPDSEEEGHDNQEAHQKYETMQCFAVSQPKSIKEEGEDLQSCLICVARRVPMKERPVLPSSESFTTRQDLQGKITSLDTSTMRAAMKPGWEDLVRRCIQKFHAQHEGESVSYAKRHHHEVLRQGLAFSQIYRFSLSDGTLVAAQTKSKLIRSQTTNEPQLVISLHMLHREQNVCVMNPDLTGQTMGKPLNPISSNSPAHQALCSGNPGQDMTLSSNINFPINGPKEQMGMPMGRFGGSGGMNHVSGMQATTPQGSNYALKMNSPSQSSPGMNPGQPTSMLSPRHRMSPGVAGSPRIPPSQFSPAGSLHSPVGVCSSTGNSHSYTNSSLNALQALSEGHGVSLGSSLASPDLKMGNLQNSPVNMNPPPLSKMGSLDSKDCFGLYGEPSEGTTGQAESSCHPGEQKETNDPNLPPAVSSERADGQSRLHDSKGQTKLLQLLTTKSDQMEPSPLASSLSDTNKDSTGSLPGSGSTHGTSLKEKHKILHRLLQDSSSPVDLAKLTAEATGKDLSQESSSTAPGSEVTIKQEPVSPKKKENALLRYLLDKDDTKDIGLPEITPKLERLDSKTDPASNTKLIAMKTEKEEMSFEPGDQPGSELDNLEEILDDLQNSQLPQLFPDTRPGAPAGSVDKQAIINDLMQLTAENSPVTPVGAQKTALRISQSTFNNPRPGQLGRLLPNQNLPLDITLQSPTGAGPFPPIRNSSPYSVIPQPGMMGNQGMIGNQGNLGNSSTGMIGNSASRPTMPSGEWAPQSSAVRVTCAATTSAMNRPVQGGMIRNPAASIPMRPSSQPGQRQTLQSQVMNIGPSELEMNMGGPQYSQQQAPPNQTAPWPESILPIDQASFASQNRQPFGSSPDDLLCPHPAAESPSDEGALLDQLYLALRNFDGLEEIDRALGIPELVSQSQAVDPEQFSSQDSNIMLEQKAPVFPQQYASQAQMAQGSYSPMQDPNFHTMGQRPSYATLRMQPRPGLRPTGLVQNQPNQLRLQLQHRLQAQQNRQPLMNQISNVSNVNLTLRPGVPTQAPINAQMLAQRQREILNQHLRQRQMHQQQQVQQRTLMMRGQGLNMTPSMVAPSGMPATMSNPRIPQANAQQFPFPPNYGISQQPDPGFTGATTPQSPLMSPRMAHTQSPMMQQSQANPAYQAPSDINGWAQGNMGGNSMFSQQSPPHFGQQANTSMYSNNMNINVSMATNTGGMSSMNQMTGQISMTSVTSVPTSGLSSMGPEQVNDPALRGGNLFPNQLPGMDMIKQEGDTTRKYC

| SMILES | inhibition [1] | inhibition [2] |
| --- | --- | --- |
| Cc1ccc(-n2c(C)c([N+](=O)[O-])c3ccc(O)cc32)cc1 | 2.28% | 47.5% (active) |
| O=C1/C(=C/c2ccncc2)CCC/C1=C\c1ccncc1 | 89.1% (active) | 98.1% (active) |
| CN1Cc2sc(NC(=S)NC(=O)c3ccccc3)c(C#N)c2CC1(C)C | 20.5% | 58.2% (active) |
| O=C(NCc1cccnc1)/C(=C\c1ccc(-c2ccc(Cl)c(Cl)c2)o1)S(=O)(=O)c1ccccc1 | 75.3% (active) | 66.9% (active) |
| O=C(Nc1ncn[nH]1)c1ccc(Cl)c(S(=O)(=O)Nc2ccc(Cl)cc2)c1 | -5.84% | 5.69% |
| COc1ccc2c(c1)/C(=C\c1cccc(/C=C3/C(=O)Nc4ccc(OC)cc43)n1)C(=O)N2 | 90.5% (active) | 76.2% (active) |
| COc1ccc(CCNC(=S)N2CCC(C(=O)c3ccc(F)cc3)CC2)cc1OC | 11.5% | 20.5% |
| CCOc1ccc2oc(C(=O)NCc3ccccc3CN3CCCC3)c(C)c2c1 | -10.5% | -12.9% |
| COc1cc(OC)cc(C2=Cc3ccc(OC)cc3C(CC(C)=O)N2c2ccc(C#CC3(O)CCCCC3)cc2)c1 (stereo unspecified) | -2.24% | 19.6% |
| O=C(NC(=S)Nc1cccc2cc(O)ccc12)c1ccccc1Br | 2.57% | -14.4% |
| CCC(=O)Nc1ccc2c(c1)C(=O)N(C)[C@@H]1CC[C@@H](CC(=O)NCc3ccc(OC)cc3)O[C@H]1CO2 | -18.1% | -9.9% |
| CCOC(=O)C(=Cc1ccc(-n2cncn2)cc1)C(=O)OCC | 15.5% | 24.5% |
| CC(C)C[C@H]1CN(CCCC[C@H]2CNC(=O)C(=O)N2CCc2ccccc2)C(=O)C(=O)N1CCC1CCCCC1 | 10.7% | -17.3% |
| CC(C)(C)c1ccc(-c2noc(CCC(=O)NCC3CCCO3)n2)cc1 (stereo unspecified) | 42.1% (active) | 67.2% (active) |
| CCCCCC(=O)N1CC2(CC(c3cccc(NC(=O)COc4ccc(Cl)cc4)c3)=NO2)C[C@@H]1C(N)=O (stereo partly specified) | -7.91% | -5.91% |
| COc1ccc(CC(=O)NNC(=O)c2ccc(Br)o2)cc1 | -9.53% | -27.1% |
| Cc1ccc2c(c1)N(C(C)C(=O)NCc1ccc3c(c1)OCO3)C(=O)CO2 (stereo unspecified) | -10.5% | -19.4% |
| CC(C)(C)c1ccc(OCC(O)CSc2ncn[nH]2)cc1 (stereo unspecified) | 0.7% | 14.2% |
| CCCOc1ccc(C(=O)C(CN2CCOCC2)c2ccccc2)cc1 (stereo unspecified) | 14% | 53.9% (active) |
| CCOC(=O)c1c(NC(=O)C2=COCCO2)sc2c1CCN(C(=O)OC)C2 | 3.45% | 8.72% |
| CC(=O)NN1C(=O)/C(=C\c2ccc(Br)o2)SC1=S | 14.8% | 19.2% |
| CCOC(=O)C(C(=O)OCC)C(Nc1cccc(Br)c1)c1ccccc1 (stereo unspecified) | 8.47% | 19.3% |
| COC(=O)Cc1ccc(NC(=O)c2ccccc2Cl)cc1 | -35.8% | 8.14% |
| CCNC(=O)NC(=O)C(C)OC(=O)CCCSc1nc2ccccc2s1 (stereo unspecified) | 14.4% | 22.5% |
| Cc1ccc(O)c(/C=N/NC(=O)Cc2ccc(Cl)cc2)c1 | -11.1% | -13.9% |

| SMILES | inhibition [1] | inhibition [2] |
| --- | --- | --- |
| O=C(CCl)Nc1ccc(C(=O)NCC2COc3ccccc3O2)cc1 (stereo unspecified) | 71.2% (active) | 39.9% |
| CC(C)CC(NC(=O)c1ccco1)C(=O)Nc1ccc2c(c1)OCCO2 (stereo unspecified) | 10.6% | 7.27% |
| CN(C)c1ccc(NC(=S)c2ccccn2)cc1 | 1.77% | 59.6% (active) |
| Cc1c([N+](=O)[O-])cnc(Sc2ccccc2)c1[N+](=O)[O-] | 3.41% | 16.7% |
| Cc1ccc(CN2C(=O)/C(=C\c3ccc(C(=O)NCc4cccnc4)cc3)Oc3ccccc32)cc1 | -0.83% | 50.2% (active) |
| Cc1nc2cc(-c3ccccc3)nn2c(C)c1CCC(=O)NCc1ccco1 | -27.7% | 46.5% (active) |
| COC(=O)COc1ccc(S(=O)(=O)Nc2ccc3c(c2)OCCO3)cc1C | -11.5% | 6.48% |
| Cn1nnnc1Sc1ncnc2scc(-c3ccsc3)c12 | 18.3% | 45% |
| CC(C)COc1ccc(C/C(N)=N/n2cnnc2)cc1 | 22.1% | 40.3% |
| COc1ccc(C(=O)C(CN2CCOCC2)c2ccccc2)cc1F (stereo unspecified) | -1.66% | 13.4% |
| Cc1ccoc1C(=O)Nc1ccc(CC(=O)O)cc1 | 41.7% (active) | 83.4% (active) |
| O=c1oc2ccc(C#CC3(O)CCCCC3)cc2cc1-n1cc(-c2ccccn2)nn1 | -8.43% | -3.27% |
| Cc1cc(OCC(=O)Nc2ccncc2)cc(C)c1Cl | 4.55% | 11.3% |
| CCOC(=O)C1CCN(C(=O)CCc2c(C)nc3cc(-c4ccccc4)nn3c2C)CC1 | -24.4% | 48.5% (active) |
| Cc1ccc2c(c1)COc1c3ccc(C(=O)O)cc3nn1-2 | -24.7% | -1.87% |
| CCCCCc1c(C)nc(N2CCc3ccccc32)[nH]c1=O | -17.3% | 14.9% |
| C=CS(=O)(=O)N(Cc1ccc(F)cc1)C(=C)C(=O)OC | 33.7% | -13.2% |
| Cc1ccc(C)c(OCc2ccc(C(=O)Nc3ccc([N+](=O)[O-])cn3)o2)c1 | 8.86% | 35.9% |
| N#CC1C=Cc2c(ccc3ccccc23)N1C(=O)c1ccccc1 (stereo unspecified) | -39.9% | 56.4% (active) |
| CCCc1ncc(CN2CCC(C(=O)Nc3cccc(-c4cscn4)c3)CC2)cn1 | 12.2% | 15.5% |
| CCOc1ccc(CN(C)C(=O)CCl)cc1 | 30.9% | 35.6% |
| COc1ccc(CNC(=O)C2CCCN(Cc3nc(-c4cccc(C)c4)oc3C)C2)cc1 (stereo unspecified) | -10.5% | 0.33% |
| Cc1cc(C2=NNC(=NC3CC3)SC2)c(C)n1Cc1ccco1 | 78.6% (active) | 93.6% (active) |
| O=C(c1ccccc1)C(CN1CCCCC1)c1ccccc1 (stereo unspecified) | 29.1% | 63.6% (active) |
| Cc1nnc(SCc2nc3sc(C(=O)O)c(C)c3c(=O)[nH]2)s1 | 21.2% | 9.02% |

| SMILES | inhibition [1] | inhibition [2] |
| --- | --- | --- |
| COc1ccccc1-c1cn[nH]c1-c1ccc(O)cc1O | 1.82% | 11.9% |
| O=C(Nc1nc2cc3c(cc2s1)OCO3)C1=COCCO1 | 26.7% | 70.3% (active) |
| CCSc1ccccc1C(=O)N1CCN(c2ccc([N+](=O)[O-])cc2)CC1 | 0.48% | 15.7% |
| Cc1ccc(N(C(=O)CCl)C(C(=O)NC2CCCCC2)c2cccnc2)cc1C (stereo unspecified) | 55.2% (active) | 61.7% (active) |
| CCOn1c(=O)c[n+]([O-])c2ccccc21 | 9.21% | -6.65% |
| c1cc(-c2nnc3n2N=C(c2ccc4c(c2)OCO4)CS3)ccn1 | -3.48% | 42.4% |
| Cn1nnnc1Sc1ncnc2scc(-c3ccc(C#N)cc3)c12 | 12.5% | 30.8% |
| O=C(O)CCCc1ccc2c(c1)CCc1ccccc1-2 | 29.6% | 77.1% (active) |
| CC(C)(C)n1nc2c(c1NC(=O)c1cc([N+](=O)[O-])ccc1Cl)CS(=O)(=O)C2 | 25.2% | 47.5% (active) |
| Cc1cc(C)n(CCC(=O)N/N=C/c2c(O)ccc3ccccc23)n1 | 5.98% | 17.2% |
| CC(C)Cc1nnc(NC(=O)CCC(=O)N2CCN(Cc3ccccc3)CC2)s1 | 8.01% | 17.4% |
| O=C1c2ccccc2S(=O)(=O)N1Cc1nc2ccccc2s1 | 6.44% | 31.4% |
| CCOC(=O)CN(C)C(=O)CCc1nnc(-c2ccc(-c3ccccc3)cc2)o1 | -17.7% | 19.8% |
| CCOc1cc(NC(=S)NCc2ccco2)c(OCC)cc1NC(=O)CC | -10.4% | -9.88% |
| CC(C)(C)c1ccc(NC(=O)COc2ccc(-n3ccnc3)cc2)cc1 | 10.3% | 61.8% (active) |
| COc1ccc(S(=O)(=O)N/N=C\c2ccc3c(c2)OCO3)c(OC)c1 | 10.4% | 34.9% |
| CCOC(=O)C1CCCN(C(=O)c2ccc3c(c2)N(C)C(=O)/C(=C/c2ccccc2Cl)S3)C1 (stereo unspecified) | -1.52% | 23.8% |
| COc1ccc(N2CCN(C3CCCN(S(=O)(=O)c4ccc(C)cc4C)C3)CC2)cc1 (stereo unspecified) | -13% | 29.6% |
| O=[N+]([O-])c1cccc2c(N3CCCC3)ccnc12 | 11.7% | -23.4% |
| CC(=O)N1CCCc2cc(S(=O)(=O)N3CCCC(C(=O)NCc4ccccc4Cl)C3)ccc21 (stereo unspecified) | 24.9% | 21.1% |
| CCOc1ccc(-c2cc(CCCC(=O)NCc3ccco3)no2)cc1 | 16.9% | 37.5% |
| COc1ccc(S(=O)(=O)N2c3ccc(F)cc3CCC2C)cc1 (stereo unspecified) | -6.76% | 1.23% |
| COC(=O)c1ccc(CSc2nc3sc(C)c(C)c3c(=O)[nH]2)cc1 | -20.1% | -17.4% |

From PubChem BioAssay
